Inconclusive results are not listed. Where a call stands in place of a potency, no number is given. Calls of active or inactive are those of the source. Calls come from the whole dose curve; as a rule, active = well fitted inhibition curve with a large enough effect in the repeat runs; inconclusive = weak or mixed curves, or effect the other way; inactive = no such curve, though single readings can be large or run the other way.
Potency is the fitted concentration of half-maximal effect.

Chain of Nuclear receptor subfamily 1 group I member 3 (Homo sapiens) (Q14994 whole entry, looked up): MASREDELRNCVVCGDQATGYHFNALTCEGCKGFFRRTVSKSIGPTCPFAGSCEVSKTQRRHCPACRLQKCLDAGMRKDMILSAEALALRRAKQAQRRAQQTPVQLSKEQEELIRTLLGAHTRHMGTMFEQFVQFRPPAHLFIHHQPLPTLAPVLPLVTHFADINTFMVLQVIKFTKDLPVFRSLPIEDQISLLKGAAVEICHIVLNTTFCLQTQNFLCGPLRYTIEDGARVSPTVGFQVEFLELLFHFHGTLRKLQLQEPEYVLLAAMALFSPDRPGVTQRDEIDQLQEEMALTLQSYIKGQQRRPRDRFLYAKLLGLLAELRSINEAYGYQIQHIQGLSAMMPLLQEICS

This experiment addresses Nuclear receptor subfamily 1 group I member 3 (Homo sapiens) (UniProt Q14994). The experiment in a line: qHTS assay to identify small molecule antagonists of the constitutive androstane receptor (CAR) signaling pathway (AID 1224838).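 Note: HepG2 cells stably expressing hCAR with CYP2B6 luciferase reporter stimulated by CITCO; nearly all actives have a fitted effect of over 40% in size.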 The settings on record: HepG2-CYP2B6-hCAR luciferase, CITCO-stimulated, 24 h; series mostly up to 92.4 µM. An excerpt: U.S. Tox21 Program National Center for Advancing Translational Sciences [NCATS] NIH Chemical Genomics Center [NCGC] U.S. Environmental Protection Agency [EPA] National Institutes of Environmental Health Sciences [NIEHS] National Toxicology Program [NTP] U.S. Food and Drug Administration [FDA] Tox21 Assay Overview: The constitutive androstane receptor (CAR) is a nuclear receptor which regulates multiple drug metabolizing enzymes (DMEs) and transporters. Activating CAR will generally increase the transcription and subsequent translation of CYP2B6 and CYP3A4. These two DMEs represent about 50% of the drug metabolizing potential in the body. When CAR is deactivated, the metabolizing potential in the body will decrease, subsequently increasing the toxicity in the body or lowering the therapeutic potential of a pro-drug. Recently, there have also been studies performed indicating CARs role in energy metabolism and cancer therapy. Therefore, inhibiting CARs activity could have a potential effect on diabetes and cancer. Identifying environmental toxins and compounds which modulate CAR, through the use of the Tox21 10K compound collection, will be an important step in determining the toxicity and potential therapeutic effects these factors will have on the human body.
Tox21 Assay Protocol Summary: A double-stable (hCAR and CYP2B6-2.2kb) transfected cell line, derived from human hepatoma (HepG2) cells, was utilized for the duration of the quantitative high-throughput screens. The HepG2-CYP2B6-hCAR cells suspended in DMEM culture medium supplemented with 10% FBS, 5 ug/mL blasticidin, 0.5 mg/mL geneticin, 100 U/mL penicillin and 100 ug/mL streptomycin were dispensed at 2500 cells/4 uL/well in 1536-well white solid bottom plates using a Multidrop Combi. After the assay plates were incubated at 37 C/5% CO2 for 4 hrs, 23 nL of compounds at 15 concentrations (from 5-48 columns) or positive control (from 1 to 4 columns) were transferred to the assay plates using a Pintool station. One uL of CITCO, was added using a Flying Reagent Dispenser to generate a final concentration of 50 nM CITCO inside each well. After a 24 hr incubation period at 37 C/5% CO2, four uL of ONE-Glo reagent was added into the assay plates using a Flying Reagent Dispenser. After a 30 min incubation period at room temperature, the luminescence intensity in the assay plates was measured using a ViewLux plate reader.
For orientation: In qHTS, concentration-response curves come from the screen itself.
Consider `CC[C@H]1C[C@H]2[C@@H]3CCC4=CC(=O)CC[C@@H]4[C@H]3CC[C@]2(C)[C@H]1O`, for which the Potency result is “inactive”.

`C=COC(C)=O`: the Potency result was “inactive”.

In the case of `Nc1ccc(N=Nc2ccc(-c3ccc(N=Nc4c(S(=O)(=O)O)cc5cc(S(=O)(=O)O)c(N=Nc6ccccc6)c(O)c5c4N)cc3)cc2)c(N)c1`, the Potency result was “inactive”.

With `C/C=C/C=O`, the Potency result is “inactive”.

`CCCCc1c(C)nc(NCC)nc1OS(=O)(=O)N(C)C`: the Potency entry is “inactive”.

Regarding `IC(I)=C(I)I`, the Potency was 12.2 µM (active).

On to `CC(=O)[C@H]1CC[C@H]2[C@@H]3CC[C@H]4C[C@](C)(O)CC[C@]4(C)[C@H]3CC[C@]12C`, for which the Potency entry is “inactive”.

Regarding `O=C(O)C1(c2ccc3c(c2)OC[C@H](Cc2ccc(-c4ccccc4)cc2)[C@H]3O)CCCC1`, the Potency entry was “inactive”.

As to `COc1ccc(-c2ccccc2)cc1NNC(=O)OC(C)C`, the Potency result is “inactive”.

Turning to `O=C1NCN(c2ccccc2)C12CCN(CCCOc1ccc(F)cc1)CC2`, the Potency was 9.44 µM (active).

As to `Nc1ccc([N+](=O)[O-])cc1[N+](=O)[O-]`, the Potency result was “inactive”.

Consider `CC(=O)C(C)(C)C`, for which the Potency entry is “inactive”.

Regarding `C=CC(=O)OCC(C)C`, the Potency entry is “inactive”.

Turning to `CCC(Cl)CCl` (stereo not given), the Potency result was “inactive”.

Turning to `O=C(NCc1cccnc1)Nc1ccc([N+](=O)[O-])cc1`, the Potency result was “inactive”.

With `CCOP(=S)(OCC)Oc1nc(Cl)c(Cl)cc1Cl`, the Potency entry was “inactive”.

For the molecule `O=NN1CCNCC1`, the Potency result is “inactive”.

Take `C[C@H]1CNCCc2ccc(Cl)cc21`: the Potency result was “inactive”.

Turning to `COc1nn(CSP(=S)(OC)OC)c(=O)s1`, the Potency result is “inactive”.

Consider `CC1(C)[C@H](C=C(Cl)Cl)[C@@H]1C(=O)O[C@@H](C#N)c1cccc(Oc2ccccc2)c1`, for which the Potency entry is “inactive”.

`CC(c1ccc(O)cc1)(c1ccc(O)cc1)c1ccc(O)cc1`: the Potency is 9.69 µM (active).

Take `CCc1ccc(C(=O)NN(C(=O)c2cc(C)cc(C)c2)C(C)(C)C)cc1`: the Potency result is “inactive”.

In the case of `N#CCC#N`, the Potency was 61.1 µM (active).

Regarding `O=[Se]=O`, the Potency is 27.1 µM (active).

For the molecule `OC(c1ccc(Cl)cc1)(c1ccc(Cl)cc1)c1cccnc1`, the Potency result was “inactive”.

On to `COP(=S)(Oc1cc(Cl)c(Br)cc1Cl)c1ccccc1` (stereo not given), for which the Potency entry is “inactive”.

As for `O=C1C(=O)c2cccc3cccc1c23`, the Potency entry is “inactive”.

As for `CCCCCCCCCC(=O)O[C@H]1CC[C@H]2[C@@H]3CCC4=CC(=O)CC[C@@H]4[C@H]3CC[C@]12C`, the Potency entry was “inactive”.

Consider `Cc1ccccc1C(=O)Nc1cccc(OC(C)C)c1`, for which the Potency entry was “inactive”.

Turning to `CCCCOC(=O)c1ccccc1C(=O)OCc1ccccc1`, the Potency entry was “inactive”.

In the case of `O=C(O)COc1ccc(Cl)cc1`, the Potency result is “inactive”.

`C#CCOC(C(=O)OCCN(C)C)(c1ccccc1)c1ccccc1`: the Potency result was “inactive”.

Regarding `CCCN(CC1CC1)c1c([N+](=O)[O-])cc(C(F)(F)F)cc1[N+](=O)[O-]`, the Potency entry was “inactive”.

On to `COCCOCCO`, for which the Potency result was “inactive”.

For `NNC(=O)c1cccnc1`, the Potency entry was “inactive”.

Turning to `C=CC(=O)OC(C)(C)C`, the Potency entry was “inactive”.

On to `Cn1cc[n+](C)c1` (tested in a mixture with another compound), for which the Potency entry is “inactive”.

Take `CCOP(=S)(OCC)SCn1nnc2ccccc2c1=O`: the Potency result is “inactive”.

As for `C/C(=C\c1ccccc1)[N+](=O)[O-]`, the Potency was 24.3 µM (active).

For the molecule `CO/C=C(/C(=O)OC)c1ccccc1COc1cccc(C(F)(F)F)n1`, the Potency result is “inactive”.

These data come from PubChem BioAssay (Tox21).
